Results as given in the supplement of paper PMC3334620.
Over roughly 33,000 sequences, “E-score (-0.5 to 0.5)” has its median near -0.017; the highest 2% begin near 0.3. The entries come from a sample that favours the highest values as a whole.

These sequences were tested against T1, Sut1 (UniProt P53032) (assay: PBM E-score (8-mer binding enrichment) (E-score (-0.5 to 0.5)); higher = stronger / more preferred TF binding). Details: protein concentration: 200 nM; construct: GST-full length.
T1 sequence: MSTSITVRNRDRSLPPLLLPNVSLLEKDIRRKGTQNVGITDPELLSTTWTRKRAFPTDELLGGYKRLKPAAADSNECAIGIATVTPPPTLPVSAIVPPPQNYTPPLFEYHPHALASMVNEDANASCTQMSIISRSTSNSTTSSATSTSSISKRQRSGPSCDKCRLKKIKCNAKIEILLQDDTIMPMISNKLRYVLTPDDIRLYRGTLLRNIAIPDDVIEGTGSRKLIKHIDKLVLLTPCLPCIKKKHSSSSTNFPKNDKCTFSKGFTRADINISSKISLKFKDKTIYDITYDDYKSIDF
Description: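 Universal 'all 10-mer' protein binding microarrays (Agilent AMADID 015681) probed with GST-tagged S. cerevisiae TFs (full-length or DBD) made by in vitro transcription/translation (PURExpress), about 100-200 nM. Bound TF was detected with fluorescent anti-GST. Each ungapped 8-mer (which stands for itself and its reverse complement) is scored by the PBM enrichment score (E-score), a modified Wilcoxon-Mann-Whitney statistic from -0.5 to +0.5, computed with the Universal PBM Analysis Suite. Scale: above 0.35 generally sequence-specific binding.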
In the case of AATATACA, the “PBM E-score” value is reported as 0.29. For ATGAACCC, the “PBM E-score” value was 0.00896. In the case of AGGATCGC, the “PBM E-score” value is reported as -0.214. ATCTAGGG was tested, and the “PBM E-score” value was -0.097. For AAGTTACC, the “PBM E-score” value was 0.158. For AGCTATAG, the “PBM E-score” value was -0.136. In the case of AGAGTCCT, the “PBM E-score” value is reported as -0.114. In the case of ACACCGGT, the “PBM E-score” value is reported as 0.0191. With ACGGAGTA the “PBM E-score” value was 0.473. With CATAATTC the “PBM E-score” value was 0.0494. For CGGGGACA, the “PBM E-score” value was -0.0417. With CAAATCGG the “PBM E-score” value was 0.0756. With CAATCTCG the “PBM E-score” value was -0.097. With ACCTGATC the “PBM E-score” value was -0.177. For CTGTCCTA, the “PBM E-score” value was -0.0818. For TAATTAGA, the “PBM E-score” value was 0.218. GGCAAACA was tested, and the “PBM E-score” value was -0.119. With CAGGTGGC the “PBM E-score” value was -0.219. With ATCCGTGC the “PBM E-score” value was 0.0778. CAGTGGTC was tested, and the “PBM E-score” value was -0.165. GAGGCATA was tested, and the “PBM E-score” value was 0.0426. For AAATTATG, the “PBM E-score” value was 0.175. For AGCCGGTC, the “PBM E-score” value was -0.166. With AAGCCAGT the “PBM E-score” value was -0.176. CCCTAACA was tested, and the “PBM E-score” value was 0.071. For CTACCCAG, the “PBM E-score” value was -0.18. With AAAACTCC the “PBM E-score” value was 0.356. For ATGACAAT, the “PBM E-score” value was 0.198. In the case of GTCCGCTA, the “PBM E-score” value is reported as 0.258. For ATCCGGGA, the “PBM E-score” value was 0.0768. In the case of CTTTTACC, the “PBM E-score” value is reported as 0.149. AGCGTCAT was tested, and the “PBM E-score” value was -0.0756. In the case of GGAACTCA, the “PBM E-score” value is reported as -0.0534. With GCATGCGA the “PBM E-score” value was 0.0246. In the case of GTTCCGCA, the “PBM E-score” value is reported as 0.0832. ACATACTA was tested, and the “PBM E-score” value was 0.15. In the case of CGGAGAAG, the “PBM E-score” value is reported as 0.36. For ATCGGAAC, the “PBM E-score” value was 0.14. In the case of GGTGCAAA, the “PBM E-score” value is reported as 0.0509. CCGGAAGG was tested, and the “PBM E-score” value was 0.169. With ATTTCCGG the “PBM E-score” value was 0.325. For ACCGAGCA, the “PBM E-score” value was 0.205. CGTCAAGA was tested, and the “PBM E-score” value was -0.239. CTATTGAA was tested, and the “PBM E-score” value was 0.226. CTAACTAC was tested, and the “PBM E-score” value was 0.00799. In the case of AGAATGTC, the “PBM E-score” value is reported as -0.0101. With TAATCGCA the “PBM E-score” value was -0.0128. With AGTACTCA the “PBM E-score” value was 0.0483. For CGTACTCC, the “PBM E-score” value was 0.348. In the case of GGCGTTGA, the “PBM E-score” value is reported as -0.134. With CTACAAAC the “PBM E-score” value was 0.0828. For GGAGAGCA, the “PBM E-score” value was -0.125. With CGAACTCG the “PBM E-score” value was -0.0661. In the case of AACCGGAT, the “PBM E-score” value is reported as 0.222. In the case of CGGACAAG, the “PBM E-score” value is reported as 0.22. With AGTCCGCG the “PBM E-score” value was 0.435. GACTCGGA was tested, and the “PBM E-score” value was 0.33. With GTTGAAAA the “PBM E-score” value was 0.104. CTAGATGA was tested, and the “PBM E-score” value was -0.0501. For ATCCGAAG, the “PBM E-score” value was 0.101. AGTCTCCA was tested, and the “PBM E-score” value was -0.229. With ACATATAC the “PBM E-score” value was 0.088. With AACAAATG the “PBM E-score” value was 0.159. With ATCTCGGC the “PBM E-score” value was 0.13. With CGTAATAA the “PBM E-score” value was 0.0956. ATAATTTA was tested, and the “PBM E-score” value was 0.337. GCCCGGAC was tested, and the “PBM E-score” value was 0.328. In the case of CGCCGGAA, the “PBM E-score” value is reported as 0.132. With ATTGCGAC the “PBM E-score” value was 0.0862. For ACCGCAAT, the “PBM E-score” value was 0.1. For CATTGAAA, the “PBM E-score” value was 0.249. For AGATATTA, the “PBM E-score” value was 0.211. AGTACCTG was tested, and the “PBM E-score” value was 0.0244. With ATGAGTCA the “PBM E-score” value was -0.0351. For ATTACTCG, the “PBM E-score” value was 0.0802. With CTTTCAAA the “PBM E-score” value was 0.302. ACGCCTCG was tested, and the “PBM E-score” value was -0.115. ATAATAAT was tested, and the “PBM E-score” value was 0.295. CCGGAACA was tested, and the “PBM E-score” value was 0.304. In the case of ACCGTTAG, the “PBM E-score” value is reported as 0.00367. For CTCCCTCC, the “PBM E-score” value was -0.2. In the case of CCACCGGC, the “PBM E-score” value is reported as 0.0248. CCGAAAAA was tested, and the “PBM E-score” value was 0.352. AGCTCTAC was tested, and the “PBM E-score” value was -0.325. GAATATAA was tested, and the “PBM E-score” value was 0.153. With AGTCCGAG the “PBM E-score” value was 0.489. In the case of GAAACGCA, the “PBM E-score” value is reported as 0.026. In the case of GCAGCACC, the “PBM E-score” value is reported as 0.0294. With CATCGGGG the “PBM E-score” value was -0.00411. With ACACTTGA the “PBM E-score” value was -0.00965. For GAGTCGGC, the “PBM E-score” value was 0.00136. In the case of GCAGGTAC, the “PBM E-score” value is reported as -0.132. With TAAAAATA the “PBM E-score” value was 0.249. With CGCAAACG the “PBM E-score” value was -0.00322. With CCCTTCAA the “PBM E-score” value was -0.068. With CTACGGAA the “PBM E-score” value was 0.0897. In the case of CCGGAACC, the “PBM E-score” value is reported as 0.185. In the case of ATATTTAA, the “PBM E-score” value is reported as 0.303. In the case of CTTCTGGA, the “PBM E-score” value is reported as -0.0307. For AACTAACT, the “PBM E-score” value was 0.175. In the case of CTACGGAG, the “PBM E-score” value is reported as 0.381. In the case of ATTCCGAG, the “PBM E-score” value is reported as 0.341. For CCTCCGTC, the “PBM E-score” value was -0.0539. In the case of CTTATTTA, the “PBM E-score” value is reported as 0.101. With GTTAATAA the “PBM E-score” value was 0.319. With AGCAGTTC the “PBM E-score” value was 0.0132. GAGCTACA was tested, and the “PBM E-score” value was -0.127. In the case of ACCCAACG, the “PBM E-score” value is reported as -0.0276. With CAATCTCA the “PBM E-score” value was -0.0455. ACATACTG was tested, and the “PBM E-score” value was 0.0299. AGCGGAGC was tested, and the “PBM E-score” value was 0.137. For ATAAAATG, the “PBM E-score” value was 0.289. CGGACTGC was tested, and the “PBM E-score” value was 0.377. With ACTCGGTG the “PBM E-score” value was -0.0621. With ACAACGGA the “PBM E-score” value was 0.335. For GCGCCGGA, the “PBM E-score” value was 0.196. With AGTCCATG the “PBM E-score” value was -0.00201. With ATAACGGA the “PBM E-score” value was 0.341. With ACACCCTA the “PBM E-score” value was -0.127. In the case of GCTCGGAC, the “PBM E-score” value is reported as 0.365. For CGAAGATA, the “PBM E-score” value was 0.132. GCTTCCCA was tested, and the “PBM E-score” value was -0.179. For AATTTCCG, the “PBM E-score” value was 0.257. CAGGTCAC was tested, and the “PBM E-score” value was -0.398. AACCCCGA was tested, and the “PBM E-score” value was 0.447. For CATGGGTC, the “PBM E-score” value was -0.185. In the case of ATTCCAAA, the “PBM E-score” value is reported as 0.0401. With GCATTCGA the “PBM E-score” value was 0.0434. With ACTCCTAT the “PBM E-score” value was 0.0886. With AGAGCGCA the “PBM E-score” value was -0.306. CAAAATTC was tested, and the “PBM E-score” value was 0.308. AAGCGCGC was tested, and the “PBM E-score” value was 0.105. In the case of GAAACTGA, the “PBM E-score” value is reported as -0.0944. In the case of GCGTCCGA, the “PBM E-score” value is reported as -0.09. CCTCCGCC was tested, and the “PBM E-score” value was -0.221. With AAACGGTA the “PBM E-score” value was 0.0446. With AACTCCCC the “PBM E-score” value was -0.0339. For AAACTATT, the “PBM E-score” value was 0.24. For CGGAATAA, the “PBM E-score” value was 0.306. With ACCCCGAT the “PBM E-score” value was 0.342. TCCGGTAA was tested, and the “PBM E-score” value was 0.384. In the case of ATAACTCC, the “PBM E-score” value is reported as 0.365. In the case of ACCCAGAC, the “PBM E-score” value is reported as -0.0554. ATCGGACA was tested, and the “PBM E-score” value was 0.257. In the case of CCCTCCGC, the “PBM E-score” value is reported as -0.318. In the case of AAAAGGCA, the “PBM E-score” value is reported as 0.114. In the case of AATTAAAG, the “PBM E-score” value is reported as 0.198. ACTATTTG was tested, and the “PBM E-score” value was 0.252. For ATTGAATA, the “PBM E-score” value was 0.315. With CCCCGTAA the “PBM E-score” value was 0.0974. For CTCCGAAC, the “PBM E-score” value was 0.468. For GTCCGGAC, the “PBM E-score” value was 0.469. AAGCCTAG was tested, and the “PBM E-score” value was -0.183. For GGAAATAA, the “PBM E-score” value was 0.24. With GTCCGCAC the “PBM E-score” value was 0.247. In the case of TCAAAGGA, the “PBM E-score” value is reported as -0.0285. In the case of CGGAGACG, the “PBM E-score” value is reported as 0.204. With ACAAACAC the “PBM E-score” value was 0.185. AGAAACCT was tested, and the “PBM E-score” value was 0.149. In the case of AACTTATA, the “PBM E-score” value is reported as 0.31. ATCTGCAC was tested, and the “PBM E-score” value was -0.145. For CGCTCCAC, the “PBM E-score” value was -0.012. With AGATCATA the “PBM E-score” value was 0.155. AATTCTGG was tested, and the “PBM E-score” value was -0.0608. In the case of ATCTCGGG, the “PBM E-score” value is reported as 0.0127. In the case of GTAAACGA, the “PBM E-score” value is reported as -0.0179. With AAATGTAG the “PBM E-score” value was 0.0326. For ACCCACTC, the “PBM E-score” value was 0.00249. For AAATTCCG, the “PBM E-score” value was 0.337. In the case of ATCCGAAA, the “PBM E-score” value is reported as 0.272. In the case of GGGATGGA, the “PBM E-score” value is reported as -0.0689. In the case of ATTCGGGC, the “PBM E-score” value is reported as -0.0696. For GAATTGTA, the “PBM E-score” value was 0.128. CTTCCATA was tested, and the “PBM E-score” value was 0.00613. With ACGTCTCA the “PBM E-score” value was -0.0462.
